HTT ATP protect – protects HTT-Q103 PC12 cells, measured by ATP; 0.14% of 230,000 active; AID 1471; Potency, µM (series often up to 56.4 µM), for inactives: cytoprotection (ATP increase), most hits filed as activators; PC12 HTT-Q103 induced, cytoprotection, ATP luminescence, 40 h; note: % of control where 0% means no effect; nearly all actives have a fitted effect of over 45% in size
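Compounds added alongside 100 nM tebufenozide, which induces toxic Q103 huntingtin exon 1-GFP in stable PC12 cells; surviving cells quantified by luminescent ATP measurement. Medium: phenol red-free DMEM, 5% equine and 5% calf serum.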
HPGD inh – blocks human HPGD enzyme activity | 4.3% of 150,000 active | Potency, µM, inactives show top-dose activity change, negative = inhibition, most hits filed as inhibitors | P15428 | purified HPGD, NADH fluorescence kinetic, PGE2 substrate; active = well fitted inhibition curve with a large enough effect, not every such curve was filed as active; inconclusive = small, poorly fitted or top-dose-only effect, or another doubt; inactive = no such curve, though single readings can be large or run the other way; note: % is set by controls: 0 for no effect and ±100 for the full control effect
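20 nM HPGD preincubated 15 min at room temperature with compound in 50 mM Tris-HCl pH 8, 0.01% Tween 20. Started with 1 mM NAD+ and 30 uM prostaglandin E2; NADH fluorescence (360/450 nm) read 5 times over 30-s intervals, last minus first.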
LMNA splice mod – modulators of lamin A splicing | HeLa LMNA splicing GFP/RFP minigene ratio, 48 h | Potency, µM (doses to about 46.1 µM), without a hit: top-dose ratio change, negative = inhibition, actives largely listed as inhibitors | 0.01% of 200,000 active; active = well fitted inhibition curve with a large enough effect in the signal ratio, with a control signal flat, not every such curve was filed as active; inconclusive = small, poorly fitted or top-dose-only effect, or effect the other way, or a change in a side signal; the % refers to the signal ratio; note: % is set by controls: 0 for no effect and ±100 for the full control effect
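S3 HeLa stable clones carrying a lamin A-EGFP splicing minigene plus DsRed2 were seeded at 600 cells/well in Opti-MEM with 2% FBS, pin-dosed and incubated 48 h at 37°C. Acumen cytometry (488 nm) gave the GFP/RFP total-intensity ratio.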
HttQ103 aggreg – reduces HttQ103-GFP aggregates in PC12 cells | Potency, µM (doses to about 46.1 µM), inactives show at the highest dose activity change, negative = inhibition, hits mostly inhibitors | 1.1% of 220,000 active | AID 1688 | PC12 HttQ103-GFP aggregates, Acumen cytometry, 40 h; note: % is set by controls: 0 for no effect and ±100 for the full control effect; nearly all actives have a fitted effect of over 60% in size
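Quantitative HTS on tebufenozide-induced (100 nM) PC12 cells stably expressing polyQ103 Huntingtin exon 1–GFP. Reduction of bright GFP aggregates, detected by laser scanning cytometry after lysis, identified actives across the titration.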
ALDH1A1 inh – ALDH1A1 (human) enzyme inhibition | P00352 | Purified ALDH1A1, NADH fluorescence, propionaldehyde substrate | Potency, µM (titrated, usually from 75.3 µM), for inactives: at the highest dose activity, negative = inhibition, most hits filed as inhibitors | 7.3% of 220,000 active; active = well fitted inhibition curve with a large enough effect, not every such curve was filed as active; inconclusive = small, poorly fitted or top-dose-only effect, or another doubt; inactive = no such curve, though single readings can be large or run the other way;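 note: plate controls were no enzyme wells and a reference inhibitor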
Target sequence (P00352 whole entry, looked up): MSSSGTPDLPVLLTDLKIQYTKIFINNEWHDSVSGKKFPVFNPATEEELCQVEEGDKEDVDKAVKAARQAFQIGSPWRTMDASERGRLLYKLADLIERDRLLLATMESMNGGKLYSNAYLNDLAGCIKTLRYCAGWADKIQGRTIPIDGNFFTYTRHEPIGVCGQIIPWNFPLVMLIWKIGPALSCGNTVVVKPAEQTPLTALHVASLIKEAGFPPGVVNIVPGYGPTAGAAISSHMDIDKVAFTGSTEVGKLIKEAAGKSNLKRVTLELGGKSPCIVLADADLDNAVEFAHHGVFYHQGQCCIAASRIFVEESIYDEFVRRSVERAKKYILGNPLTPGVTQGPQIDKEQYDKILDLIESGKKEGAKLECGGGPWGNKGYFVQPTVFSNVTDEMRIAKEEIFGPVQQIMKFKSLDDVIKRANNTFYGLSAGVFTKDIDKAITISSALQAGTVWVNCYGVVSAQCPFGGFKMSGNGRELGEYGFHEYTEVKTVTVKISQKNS
* = called active by the depositor; [ ] = dose if it differs, or a comment. The list is not random: actives were taken first. Their share in the collection is about 8.8%. Unless noted, calls come from the whole dose curve; as a rule, active = well fitted curve in the direction sought with a large enough effect; inconclusive = small, poorly fitted or top-dose-only effect, or another doubt; inactive = no such curve, though single readings can be large; an effect the other way counts as inactive or inconclusive. Potency is the fitted concentration of half-maximal effect.

`O=C(CCN1C(=O)C2C3C=CC(C3)C2C1=O)N1CCN(c2ccccc2Cl)CC1` (configuration not stated) gave HTT ATP protect -7%, HPGD inh -7%, LMNA splice mod 8%, HttQ103 aggreg 6% and ALDH1A1 inh 2µM*.
Cc1ccc(C)c(CSc2nnc(-c3cccnc3)o2)c1 was read as HTT ATP protect -16%[10 µM], HPGD inh 25µM*, LMNA splice mod 18%, HttQ103 aggreg -4% and ALDH1A1 inh inconclusive.
`COc1cccc(-c2nc(SCc3cc(=O)c4ccc(C)c(C)c4[nH]3)n[nH]2)c1` gave LMNA splice mod 1%[46 µM].
CCC(=O)N1CCN(c2ccccc2NC(=S)NC(=O)c2cccc([N+](=O)[O-])c2)CC1 was read as LMNA splice mod inconclusive, HttQ103 aggreg 21% and ALDH1A1 inh 14µM*.
For Cc1ccc(S(=O)(=O)N/N=C2/CCCCC2C2CCCCC2)cc1[N+](=O)[O-] (configuration not stated) the results were HTT ATP protect -4%[10 µM], HPGD inh -10%, LMNA splice mod -2%, HttQ103 aggreg -1% and ALDH1A1 inh 35µM*.
COc1ccc(OC)c(CCNc2ncnc3onc(C)c23)c1 was read as LMNA splice mod -2%[46 µM].
For COC(=O)c1cnc(SCc2ccc([N+](=O)[O-])cc2)n1C the results were HTT ATP protect 2%[10 µM], LMNA splice mod 14%[46 µM], HttQ103 aggreg -10%[9.22 µM] and ALDH1A1 inh -4%.
Screening Cc1noc(C)c1C(=O)N1CCC2(CCN(Cc3ccc(C#N)cc3)CC2)CC1 returned HTT ATP protect -8%, HPGD inh -1% and ALDH1A1 inh -4%.
For Cn1c(=O)[nH]c(=O)c2c1nc(N1CCCCCC1)n2CCCSc1nnnn1-c1ccccc1 the results were HTT ATP protect 37%[10 µM], HPGD inh -28%, LMNA splice mod 4%, HttQ103 aggreg 12% and ALDH1A1 inh 2.5µM*.
For Cn1nnc2c(N3CCN(c4ccc(F)cc4)CC3)ncnc21 the results were LMNA splice mod -5%[46 µM].
`COc1cc2c3nnc(-c4ccc(F)cc4)c-3cn(Cc3cccc(F)c3)c2cc1OC` gave HTT ATP protect -23%, LMNA splice mod inconclusive, HttQ103 aggreg 10µM* and ALDH1A1 inh 11%.
For c1cncc(-c2nnc3sc(C4CCCCC4)nn23)c1 the results were HTT ATP protect -14%, HPGD inh -11%, LMNA splice mod 10%, HttQ103 aggreg -3% and ALDH1A1 inh -2%.
For CN(CCOC(=O)/C=C/c1ccco1)Cc1ccccc1 the results were HTT ATP protect 21%[10 µM], LMNA splice mod 2%[46 µM], HttQ103 aggreg 9%[9.22 µM] and ALDH1A1 inh 22µM*.
Screening CCCCC(=O)Nc1sc(C(=O)N(CC)CC)c(C)c1C(=O)OC returned HTT ATP protect 1%[10 µM], HPGD inh 2.5µM*, LMNA splice mod -15%, HttQ103 aggreg 5% and ALDH1A1 inh 8.9µM*.
`CC(C)=CCN1CCN(Cc2cnc(N3CCCC3)s2)CC1CCO` (configuration not stated) gave HTT ATP protect 24%[10 µM], LMNA splice mod 1%[46 µM], HttQ103 aggreg 4%[9.22 µM] and ALDH1A1 inh 13%.
`O=C(CSc1ccc2nnc(-c3ccc(F)cc3)n2n1)N1CCCc2ccccc21` gave HTT ATP protect 18%[10 µM], HPGD inh -3%, LMNA splice mod inconclusive, HttQ103 aggreg -12% and ALDH1A1 inh 14µM*.
For O=S(=O)(c1ccc(N=C2NN=C(c3cc(F)ccc3F)CS2)cc1)N1CCOCC1 the results were HTT ATP protect -16%, HttQ103 aggreg 4% and ALDH1A1 inh 28µM*.
`COc1ccc(-n2ncc(C(=O)Nc3ccc4c(c3)OCCO4)c2C2CCN(C(=O)OC(C)(C)C)CC2)cc1` gave LMNA splice mod -7%[46 µM].
COc1cccc(N=C(N)N)c1 was read as HTT ATP protect -8%, HttQ103 aggreg 27% and ALDH1A1 inh 8%.
`CC(C)Cc1nnc(NC(=O)CS(=O)(=O)Cc2ccccc2)s1` gave HTT ATP protect 13%[10 µM], HPGD inh -28%, LMNA splice mod 0%, HttQ103 aggreg inconclusive and ALDH1A1 inh inconclusive.
For Cc1[nH]n(-c2cccc3ccccc23)c(=O)c1/C=N/NC(=O)c1cccc([N+](=O)[O-])c1 the results were HTT ATP protect 7%[10 µM], HPGD inh -16%, LMNA splice mod 8%, HttQ103 aggreg 10µM* and ALDH1A1 inh 0%.
`COc1cc(/C=C/C(=O)c2ccc(C)cc2)ccc1OCC#N` gave HTT ATP protect -13%[10 µM], HPGD inh -28%, LMNA splice mod inconclusive, HttQ103 aggreg 6% and ALDH1A1 inh 13µM*.
`O=C(O)c1ccc(N=NNc2cccc([N+](=O)[O-])c2)cc1` gave HTT ATP protect -44%, LMNA splice mod -2%[46 µM], HttQ103 aggreg 5% and ALDH1A1 inh 1%.
Screening O=C(CSc1n[nH]c(-c2ccccc2)n1)NC(=O)NCc1ccco1 returned HTT ATP protect -10%, HPGD inh 14µM*, LMNA splice mod 12%, HttQ103 aggreg 9% and ALDH1A1 inh -6%.
Screening O=C1NC(C(=O)O)=CC(c2ccc([N+](=O)[O-])cc2)N1 (configuration not stated) returned HTT ATP protect 17%[10 µM], HttQ103 aggreg -9%[9.22 µM] and ALDH1A1 inh 14µM*.
Screening COCCn1c(=O)c(-c2cccs2)nc2cnc(OC)nc21 returned HTT ATP protect 8%, LMNA splice mod -10% and ALDH1A1 inh inconclusive.
Cc1scc(-c2n[nH]c(=S)n2C(C)c2ccccc2)c1C (configuration not stated) was read as HTT ATP protect 12%[10 µM], HPGD inh 25µM*, LMNA splice mod inconclusive, HttQ103 aggreg 21% and ALDH1A1 inh inconclusive.
For Cn1cc(Br)c(C(=O)NNC(=O)c2ccc(Cl)cc2)n1 the results were HTT ATP protect 0%[10 µM], HPGD inh 0%, LMNA splice mod -4%, HttQ103 aggreg 6% and ALDH1A1 inh 9%.
For O=C(CCN1C(=O)C2C3C=CC(C3)C2C1=O)N1CCN(c2ccc(F)cc2)CC1 (configuration not stated) the results were HTT ATP protect -6%, HPGD inh 0%, LMNA splice mod 1%, HttQ103 aggreg -5% and ALDH1A1 inh inconclusive.
For COc1cccc(-n2nnnc2SCC(=O)Nc2cccc(NC(C)=O)c2)c1 the results were HTT ATP protect 1%, HPGD inh -21%, LMNA splice mod inconclusive, HttQ103 aggreg 6% and ALDH1A1 inh 7.1µM*.
`CCN(CC)c1ccc2cc(-c3nc4sc5c(c4c(=O)[nH]3)CCC(C(C)(C)C)C5)c(=O)oc2c1` (configuration not stated) gave LMNA splice mod 3%[46 µM].

Bioassay records (PubChem)
